From PubChem BioAssay
Pf Dd2 growth: blocks in vitro growth of P. falciparum Dd2 | P. falciparum Dd2 growth, SYBR Green, 72 h | Potency, µM (top dose mostly 28.9 µM), for inactives: top-dose activity, negative = inhibition, hits mostly inhibitors | 4.3% of 120,000 active; active = well fitted inhibition curve with a large enough effect;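 note: plate controls were DMSO vehicle for no effect and reference drug for full effect; nearly all actives have a fitted effect of over 65% in size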
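Readout: SYBR Green fluorescence, 485 nm excitation, 535 nm emission, after ~16 h lysis at 37C. Before that, Dd2-infected red cells (2.5% hematocrit) grew 72 h with compound, 29 uM top final concentration.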
Active calls of the source: *; i = inactive; [ ] = remark or other dose. Many of the other results were omitted from the sample, so hits are more common in it than they were. Potency is the fitted concentration of half-maximal effect.

SMILES | Pf Dd2 growth
CCNC(=O)c1coc(COc2ccc3c(c2)C(c2ccc(F)cc2)N(C(=O)CC(C)C)CC3)n1 (configuration not stated) | 1.4µM*
COCCN1Cc2ccc(Nc3ccc(OC)cc3)nc2C(C)(C(=O)NC(C)C)C1 (configuration not stated) | 13µM*
COc1ccccc1-c1nnc(C2CCN(S(=O)(=O)c3ccc(F)c(C)c3)CC2)o1 | 23%
CCCc1nc(C)cc(N2CCC(NCCc3ccc(Cl)cc3)CC2)n1 | 10µM*
CCOC(=O)c1c(C)oc2nc(C)nc(NCC3CCN(Cc4cc(C)ccc4C)CC3)c12 | -3%
Cc1cc2ncc(C(=O)NCCN3CCOCC3)cn2n1 | 5%[44.1 µM]
CCO[C@H]1CN(C(=O)C(C)(C)Oc2ccc3c(c2)CCC3)C[C@@H]1O | -4%
CCOc1ccc2c(n1)CCN(C(=O)Nc1cc(C)ccc1C)C2 | -15%
O=C(CSc1nc(-c2ccccc2)no1)N1CCN(c2ccccc2)CC1 | 10µM*
Cc1cccc(NC(=O)Cn2c(C)cc3nc4n(c(=O)c32)CCCCC4)c1 | i
c1ccc(CN2CCNc3cc(-c4cccnc4)ncc3C2)cc1 | -12%[44.1 µM]
O=C(Nc1ccc2ncnc(N3CCCC3)c2c1)c1ccc(OC(F)(F)F)cc1 | -20%
COCCCNC(=O)c1c(C)oc2c1CN(Cc1ccc(F)cc1)CC2 | -23%
COCc1nnc2n1CCC(NC(=O)CCCc1c[nH]c3ccccc13)CC2 (configuration not stated) | 12%
COc1cccc(/C=C/c2nc3ccccc3c(=O)n2-c2ccc(C)c(C)c2)c1OC | 11%
Cc1ccc(Cn2c(C3CCN(C(=O)c4ccccc4Cl)CC3)n[nH]c2=O)cc1 | -19%
C#CCNC(=O)CC[C@H]1CNC(=O)[C@@H]2[C@@H](CCN2Cc2csnn2)N1C | 21%[44.1 µM]
CCn1cc(S(=O)(=O)N2CCCCCCNC(=O)[C@@H]3CCC[C@@H]32)cn1 | 20%
COCCCNC(=O)N1CCCN(C(=O)C2CC2)C(c2ccccc2)CC(=O)NCC1 (configuration not stated) | 20%
Cc1cnc(CC2CCCNC2)n1Cc1ccc(F)cc1 (configuration not stated) | -26%
CC(C)NC(=O)N1CCCC1c1noc(CCC(=O)O)n1 (configuration not stated) | 159%
COc1ccc(NC(=O)c2ccc3c(SCC(=O)O)c4c(nc3c2)CCC4)c(OC)c1 | -13%
CN(CC1CCOC1)S(=O)(=O)c1ccc(F)c(Cl)c1 (configuration not stated) | 12%[5.79 µM]
COCCN1C(=O)[C@H]2CN(Cc3cc(F)ccc3F)C[C@H]2C1=O | 3%
Cc1ccccc1C(=O)Nc1cccc(NC(=O)c2ccc(C(C)(C)C)cc2)c1 | 13µM*
SMILES | Pf Dd2 growth
O=C(Nc1ccc(F)c(Cl)c1)N(Cc1ccc2c(c1)OCO2)C1CCN(Cc2ccccc2)CC1 | 8.9µM*
O=C(c1cc(F)ccc1F)N1CCN(c2cc(-c3ccc(Cl)cc3)[nH]n2)CC1 | -1%
COc1ccc(C2=CC(c3ccccc3F)n3ncc(C(=O)Nc4ccc(C)cc4)c3N2)cc1 (configuration not stated) | 7.9µM*
COc1cccc(-c2ncc[nH]2)c1 | -3%[44.1 µM]
Fc1cccc(-c2cnc(Nc3ccc(N4CCOCC4)cc3)c3c2CCO3)c1 | i
N#Cc1ccc(CN2CCC3OCCN(Cc4ccccc4F)C(=O)C3C2)cc1 (configuration not stated) | i
CCS(=O)(=O)c1ncc(N(Cc2ccco2)Cc2ccccc2F)c(C(=O)Nc2cccc(Cl)c2)n1 | 4µM*
CC(=O)N1CCC2(CC1)CC(Cc1ccccc1)CCO2 (configuration not stated) | 8%
O=C(C[C@H]1NC(=O)c2ccccc2NC1=O)Nc1cccc(-c2ncn[nH]2)c1 | i
Cc1ccn2c(Nc3ccccc3C)c(-c3ccc(N4CCOCC4)cc3)nc2c1 | 6.3µM*
O=C(Nc1cccnc1)c1nc2c(o1)CCN(Cc1ccc(F)c(F)c1)CC2 | -14%[44.1 µM]
CO[C@H]1C(=O)N(C(C)C)[C@H]1C1CCN(C(=O)Cc2ccncc2)CC1 | 30%
CCCCS(=O)(=O)N1CCc2n[nH]c(=O)n2CC1 | 23%
O=C1CO[C@H]2CN(c3ncccn3)C[C@H]2N1Cc1ccccc1 | -17%[44.1 µM]
COc1ccc2cc1Nc1ccc(cc1)C[C@H](NCc1ccc(C)o1)C(=O)N(C)[C@H](C(=O)NCCC(C)C)C2 | 1µM*
Cc1ccc(CN2CCC3(Cc4ccccc4NC3=O)C2)cc1 (configuration not stated) | 8.9µM*
C[C@@H]1CCC[C@H](C)N1CC(=O)N1CCn2nc(Cc3ccccc3)cc2C1 | 11µM*
O=C1CC(c2ccccc2)N(C(=O)CNS(=O)(=O)c2ccccc2)CCCCCCN1 (configuration not stated) | 24%
COc1cccc(OCc2nc3ccccc3n2Cc2ccccc2)c1 | 50%[5.79 µM]
Cn1cc(-c2ccc(O)c(F)c2)c2nc(CN3CCOCC3)cn2c1=O | -16%[44.1 µM]
O=C(Nc1ccc(-c2nnc3n2CCCC3)cc1)c1cc(C2CC2)[nH]n1 | i
